Reference: PubChem BioAssay (Tox21)
Results filed as inconclusive are left out. Calls of active or inactive are those of the source. Unless noted, calls come from the whole dose curve.

Experiments:
[1] = biological target: Estrogen receptor (Homo sapiens) (UniProt P03372); assay: qHTS assay to identify small molecule agonists of the estrogen receptor alpha (ER-alpha) signaling pathway in the presence of an antagonist (AID 1259383); note: nearly all actives have a fitted effect of over 15% in size; note: potency is the fitted concentration of half-maximal effect; for activation: top concentration of the series differs between compounds
Chain of Estrogen receptor (Homo sapiens) (P03372 whole entry, looked up): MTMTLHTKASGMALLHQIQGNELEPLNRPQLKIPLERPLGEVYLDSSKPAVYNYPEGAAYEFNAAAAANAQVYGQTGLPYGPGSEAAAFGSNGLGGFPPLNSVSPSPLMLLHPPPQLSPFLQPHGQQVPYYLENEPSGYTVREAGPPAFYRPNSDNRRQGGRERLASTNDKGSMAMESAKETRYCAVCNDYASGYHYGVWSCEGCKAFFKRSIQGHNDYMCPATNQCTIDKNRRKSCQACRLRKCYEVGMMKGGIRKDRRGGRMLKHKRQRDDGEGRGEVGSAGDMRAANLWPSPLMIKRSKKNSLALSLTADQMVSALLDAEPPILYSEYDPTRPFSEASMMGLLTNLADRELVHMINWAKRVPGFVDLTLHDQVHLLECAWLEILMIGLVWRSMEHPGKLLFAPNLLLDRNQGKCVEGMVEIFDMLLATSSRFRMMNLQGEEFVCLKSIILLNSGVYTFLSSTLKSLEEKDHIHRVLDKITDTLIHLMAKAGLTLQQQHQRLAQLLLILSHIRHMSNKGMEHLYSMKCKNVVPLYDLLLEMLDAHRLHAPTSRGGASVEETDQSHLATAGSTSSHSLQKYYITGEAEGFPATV
How it was run: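 VM7Luc4E2 cells (endogenous full-length ER-alpha, 4×ERE-luciferase) were precultured 5 days in phenol red-free medium with 10% charcoal-stripped FBS, given 10.0nM ICI-182,780 (final), then treated with compounds at 15 concentrations for 22hr at 37C; luminescence read with ONE-Glo.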

[2] = qHTS assay to identify small molecule agonists or antagonists of the thyroid stimulating hormone receptor (TSHR) signaling pathway - wild type cell line counter screen (AID 1259384)
How it was run: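 Wild-type Hek293 cells, 800/well, 18 h at 37C, then compound with Ro20-1724 for 30 min RT. cAMP by HTRF (cAMP-d2/anti-cAMP cryptate), 1 h RT, fluorescence read. 15 concentrations, triplicates.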

[3] = biological target: Thyrotropin receptor (Homo sapiens) (UniProt P16473); assay: qHTS assay to identify small molecule antagonists of the thyroid stimulating hormone receptor (TSHR) signaling pathway (AID 1259385); note: nearly all actives have a fitted effect of over 20% in size
Chain of Thyrotropin receptor (Homo sapiens) (P16473 whole entry, looked up): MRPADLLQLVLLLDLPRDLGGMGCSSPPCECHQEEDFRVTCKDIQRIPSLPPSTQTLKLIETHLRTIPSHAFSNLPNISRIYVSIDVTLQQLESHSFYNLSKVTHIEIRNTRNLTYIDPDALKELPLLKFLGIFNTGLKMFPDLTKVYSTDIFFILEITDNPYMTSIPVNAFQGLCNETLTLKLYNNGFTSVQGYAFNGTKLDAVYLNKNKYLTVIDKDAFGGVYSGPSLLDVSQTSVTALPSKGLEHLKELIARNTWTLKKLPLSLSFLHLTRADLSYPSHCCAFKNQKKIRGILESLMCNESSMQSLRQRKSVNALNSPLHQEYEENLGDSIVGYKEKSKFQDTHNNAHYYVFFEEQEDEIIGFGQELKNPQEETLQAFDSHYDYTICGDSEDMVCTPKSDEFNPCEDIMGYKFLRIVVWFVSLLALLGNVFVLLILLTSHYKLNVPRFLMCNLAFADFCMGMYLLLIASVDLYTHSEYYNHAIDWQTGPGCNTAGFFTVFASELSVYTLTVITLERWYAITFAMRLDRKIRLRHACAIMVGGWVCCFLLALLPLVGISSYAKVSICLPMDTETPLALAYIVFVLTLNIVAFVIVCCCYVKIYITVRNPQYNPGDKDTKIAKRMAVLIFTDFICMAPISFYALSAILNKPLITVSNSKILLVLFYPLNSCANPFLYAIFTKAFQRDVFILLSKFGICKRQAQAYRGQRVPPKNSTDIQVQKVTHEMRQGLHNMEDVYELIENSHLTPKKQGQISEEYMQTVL
How it was run: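 TSHR-HEK293 cells (800/well) plated 18 h, then compounds with Ro20-1724 and TSH at 1.5 ng/mL final, 30 min at room temperature. cAMP quantified by HTRF (cAMP-d2/anti-cAMP-cryptate, 1 h); 15 concentrations in triplicate.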

[4] = qHTS assay to identify small molecule agonists of the estrogen receptor alpha (ER-alpha) signaling pathway in the presence of an antagonist - cell viability counter screen (AID 1259386; active = well fitted curve in the direction sought with a large enough effect in the repeat runs; an effect the other way counts as inactive or inconclusive;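 note: series mostly up to about 92 µM; cells exposed to compounds for 22 h at 37 °C before the viability read; nearly all actives have a fitted effect of over 30% in size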)
How it was run: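 VM7Luc4E2 cells (endogenous full-length ER-alpha, 4×ERE-luciferase) were held 5 days in phenol red-free medium with 10% charcoal-stripped FBS, plated, then given 10.0nM ICI-182,780 and compounds at 15 concentrations for 22hr at 37C; viability read by CellTiter-Fluor fluorescence.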

[5] = biological target: Progesterone receptor (Homo sapiens) (UniProt P06401); assay: qHTS assay to identify small molecule agonists of the progesterone receptor (PR) signaling pathway (AID 1346784); note: nearly all actives have a fitted effect of over 30% in size
Chain of Progesterone receptor (Homo sapiens) (P06401 whole entry, looked up): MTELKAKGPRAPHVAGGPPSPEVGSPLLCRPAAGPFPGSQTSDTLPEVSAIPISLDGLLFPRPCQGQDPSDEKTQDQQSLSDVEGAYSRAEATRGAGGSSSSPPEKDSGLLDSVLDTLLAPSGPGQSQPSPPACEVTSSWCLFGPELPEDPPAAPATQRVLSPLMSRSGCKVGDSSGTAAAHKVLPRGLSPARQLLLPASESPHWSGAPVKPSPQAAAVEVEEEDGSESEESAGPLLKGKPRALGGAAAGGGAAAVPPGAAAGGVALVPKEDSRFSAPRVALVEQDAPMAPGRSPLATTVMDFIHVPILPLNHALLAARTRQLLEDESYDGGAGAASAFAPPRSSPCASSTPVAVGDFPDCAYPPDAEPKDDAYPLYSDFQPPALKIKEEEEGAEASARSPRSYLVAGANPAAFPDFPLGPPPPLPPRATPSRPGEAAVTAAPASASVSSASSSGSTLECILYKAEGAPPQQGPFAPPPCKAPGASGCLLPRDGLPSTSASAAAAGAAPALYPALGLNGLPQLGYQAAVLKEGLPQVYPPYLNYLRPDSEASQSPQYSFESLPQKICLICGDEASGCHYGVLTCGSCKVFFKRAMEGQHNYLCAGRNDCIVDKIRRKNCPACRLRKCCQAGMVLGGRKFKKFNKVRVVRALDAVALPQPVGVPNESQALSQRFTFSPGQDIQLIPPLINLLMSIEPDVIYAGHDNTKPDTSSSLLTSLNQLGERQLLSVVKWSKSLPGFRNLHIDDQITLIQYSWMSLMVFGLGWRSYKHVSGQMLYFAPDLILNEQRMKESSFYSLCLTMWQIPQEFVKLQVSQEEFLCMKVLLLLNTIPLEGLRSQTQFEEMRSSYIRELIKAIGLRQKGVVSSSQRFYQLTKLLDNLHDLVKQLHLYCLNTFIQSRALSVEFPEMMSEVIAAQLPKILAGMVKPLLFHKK
How it was run: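 Agonist mode, quantitative HTS format in a HEK 293T line expressing a UAS-controlled beta-lactamase reporter; 16 hr compound exposure at 37C in 2% charcoal-stripped FBS, then LiveBLAzer B/G FRET fluorescence.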

[6] = biological target: Progesterone receptor (Homo sapiens) (UniProt P06401); assay: qHTS assay to identify small molecule antagonists of the progesterone receptor (PR) signaling pathway (AID 1346795; active = well fitted inhibition curve with a large enough effect in the signal ratio in the repeat runs, not every such curve was filed as active; the % refers to the signal ratio)
How it was run: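 HEK293T PR-UAS-bla reporter cells in charcoal-stripped serum (2%) received compound after a 6 hr settling period, followed by R5020 agonist at 1 nM final; 16 hr incubation preceded the FRET substrate step and fluorescence measurement.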

[7] = qHTS assay to identify small molecule antagonists of the progesterone receptor (PR) signaling pathway - cell viability counter screen (AID 1346798; active = well fitted curve in the direction sought with a large enough effect in the repeat runs; an effect the other way counts as inactive or inconclusive; note: series mostly up to about 92 µM; nearly all actives have a fitted effect of over 50% in size)
How it was run: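 Same-well multiplex: after 16 hr at 37C with compound and R5020 stimulation, HEK293T cells carrying a UAS-bla reporter received LiveBLAzer substrate (2 hr RT), then CellTiter-Glo (30 min RT) for luminescent viability.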

[8] = qHTS assay to identify small molecule agonists of the TGF-beta/Smad signaling pathway - cell viability counter screen (AID 1346829; active = well fitted curve in the direction sought with a large enough effect in the repeat runs; an effect the other way counts as inactive or inconclusive; note: top concentration of the series differs between compounds; nearly all actives have a fitted effect of over 45% in size)
How it was run: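 HEK 293T SBE-bla line, 5 hr compound exposure at 37 C, multiplexed CellTiter-Glo viability read by luminescence.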

[9] = qHTS assay to identify small molecule agonists of the progesterone receptor (PR) signaling pathway - cell viability counter screen (AID 1346799); note: nearly all actives have a fitted effect of over 45% in size
How it was run: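 Counter screen for cytotoxicity: compound-treated PR-UAS-bla HEK293T cells (16 hr, 37C, 5% CO2) were assayed with CellTiter-Glo, luminescence measured after 30 min at room temperature.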

[10] = qHTS assay to identify small molecule antagonists of the TGF-beta/Smad signaling pathway - cell viability counter screen (AID 1346824; active = well fitted curve in the direction sought with a large enough effect in the repeat runs; an effect the other way counts as inactive or inconclusive; note: nearly all actives have a fitted effect of over 50% in size)
How it was run: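 SBE-bla HEK 293T cells, incubated overnight, then compound plus 0.25 ng/mL TGF-beta1 (stock added) for 5 hr at 37 C. Viability was read in the same wells by CellTiter-Glo luminescence after 30 min at room temperature.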
% is set by controls: 0 for no effect and ±100 for the full control effect.

OCCC(F)(F)C(F)(F)C(F)(F)C(F)(F)C(F)(F)C(F)(F)F
inactive: Potency [1] | outcome [2] | outcome [3] | outcome [4] | Potency [5] | Potency [6] | outcome [7] | outcome [8]

CCCCC(CC)CCC(CC(C)C)OS(=O)(=O)O (configuration not stated)
inactive: Potency [1] | outcome [2] | outcome [3] | outcome [4] | Potency [5] | Potency [6] | outcome [7] | Potency [9] | outcome [10] | outcome [8]

C[C@@H]1CCC[C@H](C)N1CCCC(O)(c1ccccc1)c1ccccn1 (some centres not stated)
inactive: Potency [1] | outcome [2] | outcome [3] | outcome [4] | Potency [5] | Potency [6] | outcome [7] | outcome [10] | outcome [8]

C/C=C(\C)C(=O)OC/C=C(\C)CCC=C(C)C
inactive: Potency [1] | outcome [2] | outcome [3] | outcome [4] | Potency [5] | Potency [6] | outcome [7] | outcome [10] | outcome [8]

Cc1ccc(S(=O)(=O)NC(=O)NN2CC3CCCC3C2)cc1 (configuration not stated)
inactive: Potency [1] | outcome [2] | outcome [3] | outcome [4] | Potency [5] | Potency [6] | outcome [7] | Potency [9] | outcome [8]

CCCCN=C(N)N=C(N)N
inactive: Potency [1] | outcome [2] | outcome [3] | outcome [4] | Potency [5] | Potency [6] | outcome [10] | outcome [8]

CC(C)(C)c1ccc(C(=O)CCCCl)cc1
active: Potency [1] 7.5 µM
inactive: outcome [2] | outcome [3] | outcome [4] | Potency [5] | Potency [6] | outcome [7] | Potency [9] | outcome [10] | outcome [8]

Cc1cccc(N)n1
inactive: Potency [1] | outcome [2] | outcome [3] | outcome [4] | Potency [5] | Potency [6] | outcome [7] | outcome [10] | outcome [8]

CCCCCCCCCCCCCCCC(=O)OC
inactive: activation [1] -2.08% [at 19 µM] | cAMP activity change [2] -2.44% [at 18.9 µM] | activity change, negative = inhibition [3] 1.93% [at 19 µM] | activity change, negative = cytotoxicity [4] -0.526% [at 19 µM] | activation [5] -3.12% [at 19 µM] | activity change, negative = inhibition [6] 0.526% [at 18.9 µM] | activity change, negative = cytotoxicity [7] 20% [at 18.9 µM] | viability change, negative = cytotoxic [10] 1.68% [at 15.8 µM] | activity change, negative = cytotoxicity [8] -0.944% [at 15.8 µM]

CC(=O)Nc1ccc(S(=O)(=O)Nc2cc(C)on2)cc1
inactive: Potency [1] | outcome [2] | outcome [3] | outcome [4] | Potency [5] | Potency [6] | outcome [7] | Potency [9] | outcome [8]

CCCCNCC
inactive: Potency [1] | outcome [2] | outcome [3] | outcome [4] | Potency [5] | Potency [6] | Potency [9] | outcome [10] | outcome [8]

CCN(CC)CC
inactive: Potency [1] | outcome [2] | outcome [3] | outcome [4] | Potency [5] | Potency [6] | outcome [7] | Potency [9] | outcome [8]

CCO[Si](CC(C)C)(OCC)OCC
inactive: Potency [1] | outcome [2] | outcome [3] | outcome [4] | Potency [5] | Potency [6] | outcome [10] | outcome [8]

CC(C)CC(O)Cc1ccccc1 (configuration not stated)
inactive: Potency [1] | outcome [2] | outcome [3] | outcome [4] | Potency [5] | Potency [6] | outcome [7] | Potency [9] | outcome [10] | outcome [8]

CC(=O)OC1CCC(C(C)(C)C)CC1 (configuration not stated)
inactive: Potency [1] | outcome [2] | outcome [3] | outcome [4] | Potency [5] | Potency [6] | outcome [7] | Potency [9] | outcome [10] | outcome [8]

CN1CCN(C(=O)C2CCCCC2)CC1
inactive: Potency [1] | outcome [2] | outcome [3] | outcome [4] | Potency [5] | Potency [6] | outcome [7] | Potency [9] | outcome [8]

COc1cnc(NS(=O)(=O)c2ccc(N)cc2)nc1
inactive: Potency [1] | outcome [2] | outcome [3] | outcome [4] | Potency [5] | Potency [6] | outcome [7] | Potency [9] | outcome [8]

CCOC(=O)CC(C(C)=O)C(C)=O
inactive: Potency [1] | outcome [2] | outcome [3] | outcome [4] | Potency [5] | Potency [6] | outcome [7] | Potency [9] | outcome [10] | outcome [8]

NNC(=O)OCc1ccccc1
inactive: Potency [1] | outcome [2] | outcome [3] | outcome [4] | Potency [5] | Potency [6] | Potency [9] | outcome [10] | outcome [8]

CC(=O)OC/C=C(/C)CCC=C(C)C
inactive: Potency [1] | outcome [2] | outcome [3] | outcome [4] | Potency [5] | Potency [6] | outcome [7] | Potency [9] | outcome [10] | outcome [8]

COCCCOc1cc(C[C@@H](C[C@H](N)[C@@H](O)C[C@H](C(=O)NCC(C)(C)C(N)=O)C(C)C)C(C)C)ccc1OC
inactive: Potency [1] | outcome [2] | outcome [3] | outcome [4] | Potency [5] | Potency [6] | outcome [7] | Potency [9] | outcome [8]

O=C(O)CCCCCCCCCC(=O)O
inactive: Potency [1] | outcome [2] | outcome [3] | outcome [4] | Potency [5] | Potency [6] | outcome [7] | Potency [9] | outcome [10] | outcome [8]

O=C(O)Cc1ccccc1Oc1ccc(Cl)cc1Cl
inactive: Potency [1] | outcome [2] | outcome [3] | outcome [4] | Potency [5] | Potency [6] | outcome [7] | Potency [9] | outcome [10] | outcome [8]

C[C@@H]1CC[C@@]2(OC1)O[C@H]1C[C@H]3[C@@H]4CC[C@H]5C[C@@H](O)CC[C@]5(C)[C@H]4CC(=O)[C@]3(C)[C@H]1[C@@H]2C
inactive: activation [1] 0.597% [at 8.39 µM] | cAMP activity change [2] -0.224% [at 8.39 µM] | activity change, negative = inhibition [3] -0.41% [at 8.39 µM] | activity change, negative = cytotoxicity [4] 0.111% [at 8.39 µM] | activation [5] -0.697% [at 8.39 µM] | activity change, negative = inhibition [6] 17.4% [at 8.39 µM] | activity change, negative = cytotoxicity [7] 12.3% [at 8.39 µM] | activity change, negative = cytotoxicity [9] 3.64% [at 8.39 µM] | viability change, negative = cytotoxic [10] -1.38% [at 6.97 µM] | activity change, negative = cytotoxicity [8] -1.03% [at 6.97 µM]

Cc1cc(O)c(Cl)cc1C
inactive: Potency [1] | outcome [2] | outcome [3] | outcome [4] | Potency [5] | Potency [6] | outcome [7] | Potency [9] | outcome [10] | outcome [8]
